Laboratory results as given in PubChem BioAssay AID2514 (National Center for Advancing Translational Sciences (NCATS), 2010).
Values joined by “and” are separate entries in the source; they are usually repeats but may differ in a detail not shown here. Identical values can stand only once. Results filed as inconclusive are left out. Active and inactive are the calls of the source. Calls come from the whole dose curve; as a rule, active = well fitted activation curve with a large enough effect; inconclusive = small, poorly fitted or top-dose-only effect; inactive = no such curve, though single readings can be large or run the other way.

assay: Confirmation Concentration-Response Assay for Enhancers of SMN2 Splice Variant Expression for Probe SAR; conditions: HEK293 SMN2 exon7 splicing luciferase reporter, luminescence; series mostly up to 46.1 µM
Excerpt: NIH Chemical Genomics Center [NCGC] NIH Molecular Libraries Probe Production centers Network [MLPCN] MLPCN Grant: R03 MH084179-01 Assay Submitter (PI): Elliot Androphy NCGC Assay Overview: Spinal muscular atrophy (SMA) is caused by insufficient levels of the survival motor neuron protein SMN. The SMN locus on chromosome 5q13 contains two inverted copies of SMN called SMN1 and SMN2 which are 99% identical at the amino acid level. SMN1 is a fully functional protein and SMN2 skips exon 7 90% of the time. Skipping of exon 7 produces non-functional protein product. 10% of the SMN2 protein includes exon 7 and is fully functional. In the SMA disease state, mutations in the SMN1 locus are the cause of the disease state. Because only 10% of SMN2 is of the fully functional form, it is not sufficient to overcome the deficiency produced by the loss of the SMN1 product. A therapy that either increase the amount of SMN2 product made or to increase the inclusion of exon 7 has been proposed for the treatment of SMA. We have designed an assay to identify small molecules that can increase the amount of functional SMN2 product by appending a luciferase reporter gene after the native SMN2 gene, such that inclusion of exon 7 in the expressed product places the luciferase sequence in frame, thus generating functional luciferase enzyme.
NCGC Assay Protocol Summary: This screen utilizes a luciferase reporter gene assay, combining the promoter with the major portion of the native SMN2 cDNA (exons 1 -7, intron 8 , exon 8 fused to luciferase) stably expressed in HEK293 cells. Compounds that increase luciferase signal presumably enhance expression of the functional SMN2 splice variant. Passaging media contained DMEM w/ glutamax (+phenol red) 10% FCS, 1x pen/strep, 200 ug/ml hygro, 1x sodium pyruvate. Assay media contained DMEM w/ glutamax (-phenol red) 10% FCS, 1x pen strep, 1x pyruvate Sequence, Parameter, Value, Description (1) Cells, 5 uL, 2000 cells/well, 1536 TC treated White solid bottom plate (2) Time, 10-12 hours, 37C 5% CO2 (3) Compound, 23 nl, MLSMR Library (4) Control Compound, 23 nL, Sodium butyrate st 4.5mM (final) conc (5) Time, 30-36 hours, 37C 5% CO2 (6) Reagent, 3 ul, One Glo (TM) from Promega (7) Time, 5-15 minutes, Room temp (8) Detector, Viewlux: luminescent read, 60 second integration, high speed 2x binning Keywords: Spinal muscular atrophy, SMA, SMN2, high throughput screening, MLSMR, MLPCN, NIH Roadmap, qHTS and NCGC

Row | Structure (SMILES) | Potency
1 | COc1ccc(-c2csc(N3CCC(C(N)=O)CC3)n2)cc1 | 4.34 µM (active)
2 | NC(=O)C1CCN(c2nc(-c3ccccc3C(F)(F)F)cs2)CC1 | inactive
3 | Cn1ccc2cc(-c3csc(N4CCC(C(N)=O)CC4)n3)ccc21 | 4.34 µM (active)
4 | CN(C)c1ccccc1-c1csc(N2CCC(C(N)=O)CC2)n1 | inactive
5 | NC(=O)C1CCN(c2nc(-c3ccc(F)cc3)cs2)CC1 | 3.45 µM (active)
6 | NC(=O)C1CCN(c2nc(-c3cccnc3)cs2)CC1 | inactive
7 | NC(=O)C1CCN(c2nc(-c3cc4ccccc4o3)cs2)CC1 | 8.67 µM (active)
8 | NC(=O)C1CCN(c2nc(-c3ccccc3-c3ccccc3)cs2)CC1 | inactive
9 | NC(=O)C1CCN(c2nc(-c3ccc4ccccc4c3)cs2)CC1 | 4.87 µM (active)
10 | NC(=O)C1CCN(c2nc(-c3cccc(N)c3)cs2)CC1 | inactive
11 | NC(=O)C1CCN(c2nc(-c3cccs3)cs2)CC1 | 7.72 µM (active)
12 | CC(=O)c1ccc(-c2csc(N3CCC(C(N)=O)CC3)n2)cc1 | 7.72 µM (active)
13 | NC(=O)C1CCN(c2nc(-c3ccccc3Br)cs2)CC1 | inactive
14 | CS(=O)(=O)c1ccccc1-c1csc(N2CCC(C(N)=O)CC2)n1 | inactive
15 | NC(=O)C1CCN(c2nc(-c3ccc4occc(=O)c4c3)cs2)CC1 | 7.72 µM (active)
16 | CS(=O)(=O)c1cccc(-c2csc(N3CCC(C(N)=O)CC3)n2)c1 | inactive
17 | NC(=O)C1CCN(c2nc(-c3ccc4c(c3)OCCO4)cs2)CC1 | 0.688 µM (active)
18 | NC(=O)C1CCN(c2nc(-c3ccc(Br)cc3)cs2)CC1 | 708 nM (active) and 772 nM (active)
19 | CN(C)c1cccc(-c2csc(N3CCC(C(N)=O)CC3)n2)c1 | 0.688 µM (active)
20 | Cc1ccc(-c2csc(N3CCC(C(N)=O)CC3)n2)cc1 | 0.772 µM (active)
21 | CC(=O)c1cccc(-c2csc(N3CCC(C(N)=O)CC3)n2)c1 | 3.87 µM (active)
22 | NC(=O)C1CCN(c2nc(-c3ccccc3F)cs2)CC1 | 1.37 µM (active)
23 | Cc1noc(C)c1-c1csc(N2CCC(C(N)=O)CC2)n1 | inactive
